Shown are actives, neighbours in structure and some others; about 2.6% of the full set was active somewhere.
LMP1 NFkB inh: Epstein-Barr LMP1 NF-kappaB reporter inhibition; LMP1-induced NF-kappaB luciferase reporter cells, luminescence; inhibition, % at 12.5 µM; 0.69% of 350,000 active; AID 504558; in the data active means inhibition above about 41%; inconclusive means no clear call, values can overlap the other calls;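 further: 0% = neutral control wells and 100% = reference inhibitor control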
TROY signal inh: blocks TROY-dependent signaling in reporter cells; 0.98% of 360,000 active; AID 1347056; inhibition, % at 10 µM; Q293 LMP1-TROYcd NF-kB luciferase reporter, 4 h;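 active means compounds whose plate-normalised and pattern-corrected inhibition of the luciferase reporter signal at the single screening dose is 50% or more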
TWEAK-Fn14 inh: TWEAK-Fn14 signaling inhibition. 2% of 360,000 active. TWEAK-stimulated Fn14 reporter cells, luciferase luminescence, 8 h. inhibition, % at 10 µM; in the data active means inhibition above about 50%
HSP90 refold inh: blocks HSP90-mediated luciferase refolding in reticulocyte lysate; inhibition, % at 5.6 µM; Rabbit reticulocyte lysate, luciferase refolding luminescence, 3 h; 0.91% of 290,000 active;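 active means inhibition above the screen-wide mean plus 3 SD, computed separately per campaign, cut at about 16% in these data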;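 further: 0% = DMSO wells and 100% = 60 µM geldanamycin wells; inhibitors lower the luminescence because luciferase stays unfolded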
aDG glyco up: increases alpha dystroglycan glycosylation | Pro5-aDG cells, alpha-DG glycosylation AlphaScreen (IIH6); 0% Pro5, 100% B10-LARGE cell signal | activation, % at 10 µM | 0.22% of 360,000 active | AID 624168;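 active means activation of at least 8% versus controls, or a plate z-score of at least 8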;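 further: Pro5 are CHO cells carrying HIG-tagged alpha-DG that lacks glycosylation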
LGR2 antag: blocks bursicon-induced cAMP signaling via Drosophila LGR2 | AID 720647 | HEK293 LGR2, CRE-luciferase, bursicon-stimulated, 4 h | inhibition, % at 9.99 µM | 0.35% of 380,000 active;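 active means drop in luminescence signal, shown as inhibition above about 50% in the replicate tests, limit read from the data, passing the limit was not always enough; inconclusive means probably only some replicates passing the limit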;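 further: agonist challenge used bursicon conditioned medium at about half maximal strength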
* = called active by the depositor; ? = inconclusive; nt = no result given; ! = not confirmed by another sample.

SMILES | LMP1 NFkB inh | TROY signal inh | TWEAK-Fn14 inh | HSP90 refold inh | aDG glyco up | LGR2 antag
Nc1c(C(=O)NCc2ccco2)c2nc3ccccc3nc2n1CCc1ccccc1F | -3.8 | 53.9* | 43.5 | 13.3 | 0.6 | nt
C[C@@H]1CN([C@@H](C)CO)S(=O)(=O)c2ccc(-c3ccc(F)cc3)cc2O[C@@H]1CN(C)S(C)(=O)=O | nt | nt | nt | nt | nt | 2.0
Cc1ccc(S(=O)(=O)Nc2cccc3c2O[C@@H](CN(C)CC2CC2)[C@H](C)CN([C@H](C)CO)C3=O)cc1 | nt | nt | nt | nt | nt | 12.9
Cc1cc(N2CCOCC2)ccc1/C=C1\SC(=O)N(C(C)C)C1=O | -54.1 | 25.6 | 49.2 | 5.4 | -0.1 | nt
CCN(C(=S)Nc1cc(S(=O)(=O)N2CCOCC2)ccc1Cl)c1cccc2ccccc12 | 2.9 | 15.4 | 86.7* | -5.2 | 0.1 | 12.1
CCOc1ccccc1OCC(=O)OCC(=O)c1c(N)n(CC(C)C)c(=O)n(C)c1=O | 9.2 | 3.8 | 10.0 | nt | 1.4 | -0.4
CSc1ccccc1NC(=O)CN1CCCCC1C (stereo not drawn) | 54.9* | -0.1 | -6.0 | 1.0 | 0.1 | -31.6
CC(=O)NNc1nc2ccccc2s1 | -1.4 | 83.5* | 89.5* | 2.6 | -0.1 | nt
O=C(c1cc2sccc2n1Cc1ccc(F)cc1)N1CCN(c2nc3ccccc3s2)CC1 | 27.5 | 29.7 | 64.8* | 8.1 | 3.7 | nt
Cc1ccc(N=C/C(C(=O)C(F)(F)F)=C(\O)c2cccs2)cc1 | -0.2 | -42.3 | 83.4* | -0.3 | -0.1 | nt
COc1ccc(S(=O)(=O)Nc2ccc3c(c2)C(=O)N([C@@H](C)CO)C[C@H](C)[C@@H](CN(C)C(=O)c2ccncc2)OCCCC[C@H](C)O3)cc1 | nt | nt | nt | nt | nt | -2.2
COc1ccc2[nH]c3c(c2c1)CC(C)NC3=O (stereo not drawn) | 28.0 | 49.8 | 71.4* | -1.0 | -0.1 | 28.4
CC1=C(C(=O)N(C(C)C)C(C)C)CC(CC(=O)NC2CC2)C(=O)N1CCCN1CCCC1=O (stereo not drawn) | nt | 75.1* | 10.8 | nt | -0.3 | 7.2
O=C(Nc1ccc(Cl)cn1)c1ccc2c(Cl)c3c(nc2c1)CCC3 | 0.5 | 59.9* | 50.7* | -3.2 | -0.1 | -18.3
Cc1ccc(NC(=O)/C=C/c2cccc(C(F)(F)F)c2)cc1 | -1.1 | -2.7 | 17.9 | 0.4 | 0.4 | -1.8
C#CCN(C[C@@H]1[C@@H](OC(=O)Nc2cccs2)[C@@H](OC(=O)Nc2cccs2)Cn2c(=O)ccc(=O)n21)S(=O)(=O)c1ccc(C)cc1 | -38.0 | 73.3* | 108.3* | nt | -0.3 | 48.2
CCN(c1ccccc1)S(=O)(=O)c1cc(C(=O)Nc2ccc(Br)cc2)ccc1F | 5.8 | 40.6 | 78.4* | 0.7 | 3.1 | 5.4
COc1ccccc1/C=C/C(=O)c1c2c(c(C)[nH]c1=O)CCCC2 | 14.9 | 35.4 | 85.5* | -1.6 | 0.4 | 55.6*
COc1cc(/C=N/NC(=O)COc2cccc(F)c2)ccc1OS(=O)(=O)c1ccc(C)cc1 | 4.2 | 28.5 | 51.2* | 3.9 | 2.6 | 21.2
CCCNC(=O)N[C@H]1CC[C@H](CC(=O)NC2CCCCC2)O[C@@H]1CO | nt | nt | nt | nt | nt | 4.8
Cc1ccc(S(=O)(=O)/N=C2\C=C(NS(=O)(=O)c3ccccc3)C(=O)c3ccccc32)cc1 | -15.3 | -27.2 | 5.8 | nt | 0.4 | 11.0
CC1C(=O)C(C)C(c2ccccc2)N(N=O)C1c1ccccc1 (stereo not drawn) | -3.4 | -16.8 | 6.6 | nt | 0.3 | -0.3
CC1CCN(C(=O)c2ccc3c(c2NCCO)C(=O)c2ccccc2C3=O)CC1 | 2.4 | 2.3 | 22.7 | 4.3 | -0.3 | nt
CCOc1ncccc1C(=O)NNC(=O)c1cccc(S(=O)(=O)N2CCOCC2)c1 | -3.6 | 11.5 | 97.4* | nt | 0.1 | 9.0
CC(O)CC(=O)OC[C@]12CC[C@H]3[C@@](C)(CC[C@H]4C(C)(C)CCC[C@]34C)[C@@H]1CC(C1=CC(=O)OC1O)O2 (stereo partly drawn) | nt | 88.9* | 106.0* | nt | 0.4 | nt
SMILES | LMP1 NFkB inh | TROY signal inh | TWEAK-Fn14 inh | HSP90 refold inh | aDG glyco up | LGR2 antag
COc1ccc2cc(C(N)=O)c(=Nc3ccccc3)oc2c1 | 9.9 | 13.9 | 72.3* | 0.4 | -0.6 | -63.0
CCc1ccccc1NC(=O)CCS(=O)(=O)c1ccc(Br)cc1 | -6.8 | -15.7 | 70.0* | -1.9 | 0.0 | -3.4
CCCc1[nH]c2ccc(C#N)cc2c1CCC | -6.4 | 53.5* | 39.0 | 0.3 | 0.3 | 10.0
C=CCn1c(SCC(=O)c2ccc(CNC(C)=O)o2)nc2ccccc2c1=O | 82.0* | 1.3 | 8.8 | -0.6 | 0.1 | -1.1
O=C(/C=C/c1ccco1)N1CCN(S(=O)(=O)c2cccs2)CC1 | 6.2 | 8.1 | -2.9 | -2.0 | 0.2 | -14.4
COc1ccc(C(=O)N2N=C(c3ccc(NS(C)(=O)=O)cc3)CC2c2cccs2)cc1 (stereo not drawn) | 8.2 | 51.5* | 21.7 | 5.0 | 0.0 | -16.0
Cc1ccc(S(=O)(=O)NCC[C@@H]2CC[C@@H](NC(=O)c3cnccn3)[C@@H](CO)O2)cc1 | nt | nt | nt | nt | nt | -7.9
Cc1cc2nc(-c3ccc(SCc4ccc(C#N)cc4)nc3)[nH]c2cc1C | -3.4 | 47.1 | 58.1* | 4.4 | 1.7 | 7.8
Cc1cc(NC(=O)c2ccc3nccnc3c2)ccc1Br | -28.5 | -2.4 | 21.4 | nt | -0.1 | -47.1
CNc1ncnc2c1ncn2[C@@H]1O[C@H](CO)[C@@H](O)[C@H]1O | 55.1* | 9.5 | -43.7 | nt | 0.0 | -0.4
NC(=O)c1ncn([C@@H]2O[C@H](CNCc3ccccc3C#Cc3ccccc3)[C@@H](O)[C@H]2O)n1 | -1.2 | -5.5 | 16.8 | nt | 0.0 | -11.4
CC(C)(C)Cc1nnc(NS(=O)(=O)c2ccc(F)cc2)s1 | 4.1 | -13.8 | 0.3 | 0.4 | -0.3 | nt
CCN1C(=O)N[C@@H](CCc2ccccc2)[C@H](C(C)=O)[C@H]1C | 57.6* | -11.2 | 4.4 | nt | 0.1 | -25.7
COC(=O)c1cn(NC(=O)C2CCC(C)CC2)c(=O)c2ccccc12 (stereo not drawn) | 14.5 | 1.5 | -4.1 | 2.7 | -0.1 | nt
COc1ccc(S(=O)(=O)N2CCOCC2)cc1NC(=O)COC(=O)CCS(=O)(=O)c1ccc(C)cc1 | 67.8* | 1.5 | 6.7 | nt | 0.0 | -4.0
O=C(c1cc2ccccc2c(=O)o1)N1CCCc2ccccc21 | 4.2 | -10.3 | -20.5 | -1.9 | 0.6 | nt
CCCNC(=O)Nc1ccc2c(c1)OC[C@@H](C)N(C(=O)C1CCCCC1)C[C@@H](C)[C@H](OC)CN(C)C2=O | nt | nt | nt | nt | nt | -11.4
C[C@H](CO)N1C[C@H](C)[C@H](CN(C)C)Oc2ccc(NS(=O)(=O)c3ccc(F)cc3)cc2C1=O | nt | nt | nt | nt | nt | -7.6
N#C[C@H]1[C@@H](c2ccccc2C2=CCCCC2)[C@@H](CO)N1C(=O)Nc1ccccc1F | nt | nt | nt | nt | nt | 14.1

Screening data deposited in PubChem by several laboratories.
